OPRM1-OPRD1 ag: OPRM1-OPRD1 heterodimerization agonism; cells, luminescence; P35372+P41143; AID 504326; 0.3% of 340,000 active; activation, % at 9.3 µM; in the data active means activation above about 18%;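 further: 0% = vehicle-treated cells and 100% = reference agonist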
Target sequence (P35372 whole entry, looked up): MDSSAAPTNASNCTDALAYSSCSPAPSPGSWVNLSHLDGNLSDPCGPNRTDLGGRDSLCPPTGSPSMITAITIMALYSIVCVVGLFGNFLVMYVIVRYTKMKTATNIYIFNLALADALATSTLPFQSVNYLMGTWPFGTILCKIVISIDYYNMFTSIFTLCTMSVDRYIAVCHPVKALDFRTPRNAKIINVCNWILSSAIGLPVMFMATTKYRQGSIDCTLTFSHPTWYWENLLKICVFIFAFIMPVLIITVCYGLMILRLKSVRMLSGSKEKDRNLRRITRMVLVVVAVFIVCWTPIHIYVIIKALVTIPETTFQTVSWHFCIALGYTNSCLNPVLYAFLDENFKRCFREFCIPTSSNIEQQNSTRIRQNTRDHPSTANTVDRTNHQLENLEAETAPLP
Target sequence (P41143 whole entry, looked up): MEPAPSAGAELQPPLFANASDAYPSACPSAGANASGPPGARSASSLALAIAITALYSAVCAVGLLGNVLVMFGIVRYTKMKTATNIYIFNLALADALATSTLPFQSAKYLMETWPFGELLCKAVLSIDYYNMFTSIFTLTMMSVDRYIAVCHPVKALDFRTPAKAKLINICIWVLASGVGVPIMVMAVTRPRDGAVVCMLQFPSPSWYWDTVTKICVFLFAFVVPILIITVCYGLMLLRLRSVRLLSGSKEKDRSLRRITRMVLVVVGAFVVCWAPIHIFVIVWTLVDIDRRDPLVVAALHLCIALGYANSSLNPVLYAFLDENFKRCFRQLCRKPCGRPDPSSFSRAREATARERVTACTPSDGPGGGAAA
HTR5A ag ctr: activates human HTR5A in OPRM1-OPRD1 agonist counter-screen; HTR5A agonist assay, luminescence, cell-based; activation, % at 9.3 µM; P47898; 0.61% of 340,000 active; in the data active means activation mostly above about 9.5%, no sharp cut-off; inactive means mostly below about 7.6%;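 further: 0% = cells with vehicle only and 100% = reference agonist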
OPRM1-OPRD1 inv: inverse agonist of human OPRM1-OPRD1 heterodimerization; inhibition, % at 9.3 µM; 0.21% of 340,000 active; cell-based MOR-DOR heterodimer luminescence, inverse agonism; AID 504357; in the data active means inhibition above about 22%, passing the limit was not always enough;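 further: 0% = cells with DMSO and 100% = wells without cells with DMSO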
HTR5A inv ctr: inverse agonist of human HTR5A in OPRM1-OPRD1 counter-screen; 0.083% of 340,000 active; HTR5A cell line, luminescence, inverse agonism; inhibition, % at 9.3 µM; AID 504634; P47898; in the data active means inhibition mostly above about 23%, no sharp cut-off; inactive means mostly below about 18%;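 further: 0% = cells with DMSO and 100% = no-cell wells with DMSO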
NALP1 yeast inh: inhibitors of NALP1 inflammasome in yeast | inhibition, % at 10 µM | 0.61% of 280,000 active | AID 2071 | S. cerevisiae NALP1/ASC/caspase-1 growth, X-gal OD620, 72 h; in the data active means inhibition mostly above about 24%, no sharp cut-off; inactive means mostly below about 32%
PolyA inhibitor: blocks polyadenylation in yeast reporter cells | activity score, % at 12 µM | 0.02% of 300,000 active | AID 1875 | S. cerevisiae SKY197-pL101 polyadenylation reporter, beta-gal luminescence; efflux-impaired pdr1/pdr3 knockout yeast; score 100 = 6 SD above DMSO;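 active means lowest replicate activity score at least 50, where 100 means six control SD above control mean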;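 further: yeast exposed to compound for 9 h at 30 °C; higher score means more reporter readthrough which indicates perturbed polyadenylation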
MOR-DOR inv conf: confirmation of human OPRM1-OPRD1 heterodimerization inverse agonists; shares compounds with OPRM1-OPRD1 inv; cells expressing OPRM1/OPRD1 heterodimer, luminescence; inhibition, % at 9.3 µM; 20% of 580 active; AID 504900; in the data active means inhibition above about 32%;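 further: 0% = cells with DMSO and 100% = wells lacking cells with DMSO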
HTR5A inv count: inverse agonist of human HTR5A in OPRM1-OPRD1 counter-screen. shares compounds with OPRM1-OPRD1 inv. HTR5A-expressing cells, luminescence, inverse agonism. inhibition, % at 9.3 µM. 580 tested, under 10 active; call rule not given here;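 further: 0% = cells with DMSO and 100% = no-cell wells with DMSO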
* = called active by the depositor; i = inactive; · = not tested or not shown. Most compounds without a hit are left out; they make up all but 1.6% or so of the library.

SMILES	OPRM1-OPRD1 ag	HTR5A ag ctr	OPRM1-OPRD1 inv	HTR5A inv ctr	NALP1 yeast inh	PolyA inhibitor	MOR-DOR inv conf	HTR5A inv count
Cc1ccc2nc(SCC(=O)Nc3cccnc3Cl)[nH]c2c1	5	8	-20	-22	·	·	·	·
O=C(CC1(O)C(=O)Nc2ccccc21)c1cccc(Br)c1 (stereo unspecified)	-6	-4	33*	13	23	14	15	11
O=C(CN1C(=O)C2C3CC(C(Br)C3Br)C2C1=O)OCC(=O)c1cccc([N+](=O)[O-])c1 (stereo unspecified)	-12	-7	61*	18	13	0	38*	14
O=C(CNc1ccccc1C(=O)O)c1ccccc1	-14	-6	71*	16	·	9	-24	1
COc1ccc(Cl)cc1NC(=O)c1cc(-c2ccccc2O)n[nH]1	12	0	-71	0	22	-7	·	·
O=C(CN1C(=O)c2ccccc2C1=O)NCC(=O)OCC(=O)c1cccc([N+](=O)[O-])c1	-15	-1	73*	1	16	-9	45*	14
CC(=O)OCC1(C)CN(c2ccccc2)N(C(=O)c2ccc(C(C)(C)C)cc2)C1=O (stereo unspecified)	-3	-6	23*	3	24	0	-6	-232
C[C@H](NC(=O)COc1ccccc1)C(=O)OCC(=O)c1cc2ccccc2o1	-15	-8	80*	33*	·	·	-154	12
NC(=O)CN1C(=O)C(O)(CC(=O)c2ccccc2O)c2ccccc21 (stereo unspecified)	-9	-6	43*	17	6	-13	43*	1
CN(C(=O)COC(=O)C1CCN(S(=O)(=O)c2ccc3c(c2)OCCO3)CC1)C1CCS(=O)(=O)C1 (stereo unspecified)	-2	-2	10	6	·	-5	·	·
O=C1C(=O)N(CNc2ccccn2)c2ccccc21	-13	-6	84*	17	12	22	68*	11
O=C1C(=O)N(CCS(=O)(=O)c2ccccc2)c2ccc(F)cc21	-10	-1	53*	10	8	-12	-34	-2
O=C(NNc1ccc(Cl)nn1)c1ccc(Cl)cc1	-2	1	14	-2	22	-6	·	·
COc1ccccc1-c1nc(C#N)c(N2CCc3ccccc3C2)o1	1	9	-7	-26	22	-14	·	·
CCn1c(=O)c(C(=O)NCc2ccccc2)c(O)c2ccccc21	0	3	1	-12	8	-17	·	·
Nc1c(Cl)nc(-c2ccccc2)nc1Cl	3	2	-13	-7	3	-9	·	·
N#CC1(Nc2cccc(Br)c2)C(=O)Nc2ccccc21 (stereo unspecified)	-9	-9	50*	-13	35	-10	-1	4
CN(C)CCNC(=O)COc1cccc2c1OC(C)(C)C2	-1	4	5	-10	6	-3	·	·
CC(=O)OCC1(C)CN(c2ccccc2)NC1=O (stereo unspecified)	-9	-1	42*	3	17	3	25	1
CCn1cc(/C=N\NC(=O)Cc2ccc(Cl)cc2)cn1	-2	-3	15	8	20	11	·	·
COc1ccc(N2CC(C(=O)NNC(=O)c3ccc(Br)cc3)CC2=O)c(OC)c1 (stereo unspecified)	-1	4	10	7	·	-4	·	·
O=[N+]([O-])C(=C1Nc2ccccc2N1)/C(Cl)=C(/Cl)Br	1	-1	-9	9	17	5	·	·
Cc1ccc(S(=O)(=O)Nc2cccc3cccnc23)cc1	-7	-6	44*	11	-14	-35	11	5
CCOC(=O)c1nnn(-c2nonc2N)c1CSc1nnc(N)s1	-2	-1	11	4	5	1	·	·
O=C1Nc2ccccc2C1=Nc1ccc2[nH]c3ccccc3c2c1	-9	-4	49*	17	·	·	i	-66
SMILES	OPRM1-OPRD1 ag	HTR5A ag ctr	OPRM1-OPRD1 inv	HTR5A inv ctr	NALP1 yeast inh	PolyA inhibitor	MOR-DOR inv conf	HTR5A inv count
COc1ccc(-n2nc(C(=O)O)cc2-c2ccccc2)cc1	-2	-4	9	16	14	-14	·	·
Cc1nn(CCC(=O)NNC(=S)NCC(C)C)c(C)c1Br	-15	-11	75*	37	-13	·	-33	-10
Cc1cc(NN)nc(NS(=O)(=O)c2ccccc2Cl)n1	3	2	-14	-5	-1	7	·	·
CCN(CC)S(=O)(=O)c1ccc(N(C)C)c(NC(=O)CSCc2c(C)noc2C)c1	-3	3	16	15	12	-14	·	·
CSc1ccccc1NC(=O)C1=CC(c2ccc(C)cc2)=NS(=O)(=O)N1C	0	-3	-1	8	8	-5	·	·
Cc1ccc(NC(=O)CS(=O)CC(=O)Nc2ccccc2-c2ccc(C)o2)cc1 (stereo unspecified)	-6	-3	35*	8	12	-3	3	3
O=C(CNC(=O)c1ccc(Cl)cc1Cl)OCCCn1c(=O)[nH]c2ccccc21	-1	-6	5	-14	·	-1	·	·
CC1(C)CC(CC(=O)NC(=S)Nc2ccc([N+](=O)[O-])cc2)C(=O)O1 (stereo unspecified)	-6	-6	35*	2	2	-16	-259	-4
Cc1ccc(C(=O)CC2(O)C(=O)N(C)c3ccc(Br)cc32)c(C)c1 (stereo unspecified)	-1	-3	6	8	28	-7	·	·
O=C(c1cccnc1)c1cccnc1	2	-1	-15	3	29	2	·	·
Cn1ccnc1SCC(=O)Nc1cccc(C(F)(F)F)c1	-1	0	4	3	13	2	·	·
O=C(NNc1ccc(O)cc1)c1ccc(Br)cc1	-10	1	66*	24	23	0	62*	20
O=C1c2ccccc2-c2nccnc21	-14	-5	80*	39*	19	-2	87*	11
O=C(N/N=C/c1cccc2cccnc12)c1ccccc1O	-7	-5	36*	18	25	-11	7	-3
CSc1nc2n(n1)C(C)C1=C(CCCC1=O)N2 (stereo unspecified)	1	-2	-3	5	17	-6	·	·
COc1ccc2c(c1)C(=O)C(=O)N2CCS(=O)(=O)c1ccccc1	-13	-5	70*	26	8	7	23	0
COc1ccc(NC(=O)/C(Cl)=C(/Cl)S(=O)Cc2ccc(Cl)cc2)cn1 (stereo unspecified)	-8	-4	41*	11	-2	·	-13	14
CCCNS(=O)(=O)c1cccc(C(=O)NC2CCCc3ccccc32)c1 (stereo unspecified)	2	5	-9	-6	8	-8	·	·
